Hits are enriched below; roughly 2.4% of the tested compounds scored in any of these assays.
Pol eta inh – inhibitors of human DNA polymerase eta; Q9Y253; recombinant Pol eta, fluorescent DNA replication assay; Potency, µM (highest dose often 114 µM), for the others: at the highest dose activity change, negative = inhibition, most hits filed as inhibitors; 390,000 tested, 1.2% active; AID 588591; also: % is scaled to controls: 0 for no effect and ±100 for the full control effect
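Fluorescent replication assay: 50 nM final substrate added after a 15 min room-temperature compound preincubation with 10 nM enzyme. Signal taken at 0 min and again at 10 min.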
FEN1 inh-1 – human FEN1 inhibition; AID 588795; 390,000 tested, 0.35% active; Potency, µM (series often up to 114 µM), inactives show top-dose activity change, negative = inhibition, usual class: inhibitors; Recombinant FEN1 flap cleavage, fluorescence, 15 min; also: % is scaled to controls: 0 for no effect and ±100 for the full control effect; nearly all actives have a fitted effect of over 65% in size
Target sequence (P39748 whole entry, looked up): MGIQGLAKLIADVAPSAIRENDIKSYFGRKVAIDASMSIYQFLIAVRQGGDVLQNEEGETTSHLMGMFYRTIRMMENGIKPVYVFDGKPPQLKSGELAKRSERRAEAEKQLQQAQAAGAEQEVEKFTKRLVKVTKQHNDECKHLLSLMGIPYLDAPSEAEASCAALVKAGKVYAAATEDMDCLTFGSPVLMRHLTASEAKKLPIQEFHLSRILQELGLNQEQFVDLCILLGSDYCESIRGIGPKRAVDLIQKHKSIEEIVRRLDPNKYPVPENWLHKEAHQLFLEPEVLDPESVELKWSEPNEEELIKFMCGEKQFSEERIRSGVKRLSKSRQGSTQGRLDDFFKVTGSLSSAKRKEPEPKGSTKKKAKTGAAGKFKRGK
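Nuclease activity of 10 nM FEN1 was measured after 15 min of room-temperature exposure to titrated compounds, by adding 50 nM flap substrate and reading plates at 0 and 15 min.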
WRN helicase inh – WRN helicase (human) inhibition; Q14191; WRN helicase unwinding, fluorescent forked duplex, kinetic; Potency, µM (doses to about 114 µM), for inactives: at the top dose activity change, negative = inhibition, most hits filed as inhibitors; 360,000 tested, 0.46% active; also: % is scaled to controls: 0 for no effect and ±100 for the full control effect; nearly all actives have a fitted effect of over 55% in size
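WRN at 20 nM final was preincubated with compound for 15 min at room temperature; reaction started with 100 nM forked duplex oligonucleotide carrying fluorophore and quencher plus 2 mM ATP (final). Unwinding followed kinetically by red fluorescence (ex 525/em 598 nm).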
POLB inh – DNA polymerase beta (human) inhibition. Pol beta primer extension/strand displacement, fluorescence kinetic. Potency, µM (top dose mostly 114 µM), for the others: top-dose activity change, negative = inhibition, actives largely listed as inhibitors. 340,000 tested, 1.3% active. AID 485314; also: % is scaled to controls: 0 for no effect and ±100 for the full control effect
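Pol beta (10 nM) was preincubated with compound for 15 min at room temperature. The reaction was then started with 50 nM substrate and read immediately and after a further 10 min at room temperature.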
POLK inh – inhibitors of human DNA polymerase kappa | Q9UBT6 | purified Pol kappa, fluorescent DNA synthesis assay, 10 min | Potency, µM (series often up to 107 µM), inactives show at the top dose activity, negative = inhibition, hits mostly inhibitors | 400,000 tested, 0.53% active; also: % is scaled to controls: 0 for no effect and ±100 for the full control effect
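Inhibition of 10 nM Pol kappa is measured by a fluorescent read-out at 0 and 10 min following addition of 50 nM substrate (final), with a 15-min room-temperature compound preincubation.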
Pol iota inh – DNA polymerase iota (human) inhibition. Q9UNA4. Pol iota fluorescent replication assay, 10 min. 390,000 tested, 1% active. AID 588590. Potency, µM (titrated, usually from 115 µM), without a hit: top-dose activity, negative = inhibition, hits mostly inhibitors
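Pol iota at 10 nM preincubated 15 min with compounds at room temperature; reaction started with fluorescent substrate, 50 nM final. Fluorescence read kinetically at 0 and 10 min; buffer-only wells as negative control.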
FEN1 inh-2 – confirmation of human FEN1 inhibitors. FEN1 flap cleavage, TAMRA/BHQ2 fluorogenic DNA substrate. 880 tested, 79% active. AID 720498. shares compounds with FEN1 inh-1. Potency, µM, most hits filed as inhibitors; also: nearly all actives have a fitted effect of over 60% in size
The depositor's hits bear a star; [ ] = another dose, or the depositor's remark. Calls follow the shape of the dose curve; as a rule, active = well fitted curve in the direction sought with a large enough effect; inconclusive = small, poorly fitted or top-dose-only effect, or another doubt; inactive = no such curve, though single readings can be large; an effect the other way counts as inactive or inconclusive. Potency is read from the fitted curve at half-maximal effect.

Cc1nc2ccc(S(=O)(=O)N(CC(=O)Nc3ccc(F)cc3F)Cc3ccccc3)cc2s1 was read as Pol eta inh -4%, FEN1 inh-1 3%, POLB inh 1%, POLK inh 5% and Pol iota inh 9%.
For CC(C)N1CCc2c(sc(NC(=O)c3ccc4ccccc4c3)c2C(N)=O)C1 the results were Pol eta inh -16%, FEN1 inh-1 inconclusive, WRN helicase inh 27%, POLB inh 17%, POLK inh -4% and Pol iota inh 34%.
`Cn1cc(/C=C/c2cc[n+](C)cc2)c2cc(F)ccc21` gave Pol eta inh inconclusive, FEN1 inh-1 45µM*, WRN helicase inh -17%, POLB inh inconclusive, POLK inh -18%, Pol iota inh 45% and FEN1 inh-2 38*.
Nc1ccc2nc(-c3ccc(N)c(Cl)c3)[nH]c2c1 was read as Pol eta inh inconclusive, FEN1 inh-1 50µM*, WRN helicase inh inconclusive, POLB inh inconclusive, POLK inh inconclusive, Pol iota inh inconclusive and FEN1 inh-2 21*.
O=C(N/C=C/c1ccco1)Nc1cccc(Cl)c1 was read as Pol eta inh inconclusive, FEN1 inh-1 8%, WRN helicase inh 0%[11.6 µM], POLB inh -15%, POLK inh -42% and Pol iota inh inconclusive.
Screening Cn1c(=O)n(CCc2ccccc2)c(=O)c2c1nc1n2CCN1c1ccc(Cl)cc1 returned Pol eta inh -9%, FEN1 inh-1 -2%, POLB inh 0%, POLK inh 11% and Pol iota inh 12%.
CCOc1ccccc1NC(=O)CSc1nc2ccccc2c2nc(CCn3cncc3C)nn12 was read as Pol eta inh -24%, FEN1 inh-1 -25%, POLB inh inconclusive, POLK inh -12%[60.1 µM], Pol iota inh inconclusive and FEN1 inh-2 inconclusive.
CN(CC(=O)Nc1ccccc1Cl)C(=O)c1cccc(-n2cccc2)c1 was read as Pol eta inh -7%, FEN1 inh-1 -2%, WRN helicase inh -1%, POLK inh -13% and Pol iota inh -8%.
For OC[C@H]1NC[C@H](O)[C@@H](O)[C@H]1O the results were POLK inh -3%[19.4 µM].
Cc1[nH]c2ccccc2c1/C=C/c1cc[n+](C)cc1 was read as Pol eta inh -13%, FEN1 inh-1 inconclusive, WRN helicase inh -21%[57.1 µM], POLB inh -28%, POLK inh -10%, Pol iota inh -6% and FEN1 inh-2 inconclusive.
COc1ccc(/C=C/C(=O)N2CCC(c3nc4ccccc4o3)CC2)cc1OC was read as Pol eta inh -15%, FEN1 inh-1 -6%, POLB inh 4%, POLK inh -1% and Pol iota inh 12%.
`CCCN1CCN(CCCNC(=O)c2cc3c(Cl)nc4ccccc4c3s2)CC1` gave Pol eta inh -26%, FEN1 inh-1 45µM*, POLB inh 2%, POLK inh -7%, Pol iota inh 31% and FEN1 inh-2 inconclusive.
For Cc1ccc(N2CC(C(=O)Nc3nnc(SCCC4OCCO4)s3)CC2=O)cc1 (centres undefined) the results were Pol eta inh inconclusive, FEN1 inh-1 4%, WRN helicase inh -30%, POLB inh 6%, POLK inh -11% and Pol iota inh 35%.
Screening Cc1ccc(OCC(=O)NCc2ccco2)cc1C returned Pol eta inh inconclusive, FEN1 inh-1 3%, WRN helicase inh 1%[57.1 µM], POLB inh 0%, POLK inh -25% and Pol iota inh 10%.
For COCCn1c(C)cc(C(=O)COC(=O)c2ccc([N+](=O)[O-])o2)c1C the results were Pol eta inh 79µM*, FEN1 inh-1 inconclusive, WRN helicase inh 1%, POLB inh inconclusive, POLK inh -26%, Pol iota inh inconclusive and FEN1 inh-2 15*.
`CN(C)CCCNc1cc(-c2ccccc2)nc2cc(-c3cccc(F)c3)nn12` gave Pol eta inh -15%, FEN1 inh-1 inconclusive, WRN helicase inh -1%[11.6 µM], POLB inh 8%, POLK inh -20%, Pol iota inh -27% and FEN1 inh-2 48*.
For COc1ccc(NC(=O)/C(C#N)=C/c2ccc(C)o2)cc1 the results were Pol eta inh -13%, FEN1 inh-1 -6%, POLB inh 2%, POLK inh 4% and Pol iota inh 20%.
`CCC(=O)OC1(C)C(=O)C=C2C=C(C3CC3)OC=C2C1=O` (centres undefined) gave Pol eta inh inconclusive, FEN1 inh-1 inconclusive, WRN helicase inh -25%[11.6 µM], POLK inh inconclusive, Pol iota inh inconclusive and FEN1 inh-2 85*.
For N#CCCn1c(=O)c(-c2cccs2)nc2cnc(Oc3ccccc3)nc21 the results were POLK inh 0%[60.1 µM].
`Cc1cccc2nc(-c3cccc(NC(=O)c4ccc(Cl)cc4)c3)cn12` gave Pol eta inh 2%, FEN1 inh-1 inconclusive, WRN helicase inh -2%[11.6 µM], POLB inh 1%, POLK inh -5%, Pol iota inh inconclusive and FEN1 inh-2 60*.
Screening CC1Cn2cc(C(=O)Nc3ccccc3C(F)(F)F)c(=O)c3c(Cl)ccc(c32)O1 (centres undefined) returned Pol eta inh -13%, FEN1 inh-1 10%, POLB inh 8%, POLK inh -15%[60.1 µM] and Pol iota inh -18%.
Screening CNc1ccc(/C=C2\C=Cc3ccccc32)cc1OC returned FEN1 inh-1 -6%, POLK inh -18% and Pol iota inh 1%.
Screening COc1ccc(OC)c(CCNC(=O)Cn2nc(C)c3c(C)n(-c4ccc(C)cc4)nc3c2=O)c1 returned Pol eta inh -18%, FEN1 inh-1 inconclusive, WRN helicase inh 6%[11.6 µM], POLB inh inconclusive, POLK inh inconclusive, Pol iota inh inconclusive and FEN1 inh-2 inconclusive.
`CCN(CC)CCNC(=O)c1cc2c(-c3cccc(OC)c3)nn(C)c2s1` gave Pol eta inh -10%, FEN1 inh-1 inconclusive, WRN helicase inh 52%, POLB inh 71µM*, POLK inh 14%, Pol iota inh inconclusive and FEN1 inh-2 38*.
Screening CCC(C)NC(=O)Cn1c(=O)ccc2cc(S(=O)(=O)N3CCCC3)ccc21 (centres undefined) returned Pol eta inh -8%, FEN1 inh-1 -7%, POLB inh 18%, POLK inh -3%[60.1 µM] and Pol iota inh 5%.

High-throughput results as filed in PubChem BioAssay.
